Bioassay records: PubChem BioAssay, The Scripps Research Institute Molecular Screening Center
The list is not random: actives were taken first. Their share in the collection is about 4.1%.
hgDAF-12 ag: agonists of H. glycines DAF-12 nuclear receptor. activation, % at 6.8 µM. 1.8% of 370,000 active. HEK293 GAL4-hgDAF12 UAS-luciferase reporter, agonist luminescence; normalized to butyrate control. AID 687014;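 active means activation above a cutoff set at the mean of all screened compounds plus 3 SD, cut at about 10% in these data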;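 further: 0% = DMSO wells and 100% = sodium butyrate wells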
hcDAF12 agonist: activators of H. contortus DAF-12 nuclear receptor; HEK293 hcDAF-12 lit1-tk-luc reporter, luminescence; 0% DMSO, 100% Δ7-dafachronic acid; 1.4% of 370,000 active; activation, % at 6.8 µM;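 active means activation above the mean of all tested compounds plus 3 SD, cut at about 5.5% in these data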;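 further: 100% = response to 3 µM Δ7-dafachronic acid high control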
DAX1 inh-1: blocks DAX1 repression of SF-1 activated StAR promoter | HEK293T StAR-luciferase reporter, SF-1/DAX-1 repression relief | inhibition, % at 6.8 µM | 1.1% of 370,000 active | AID 652010;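 active means inhibition above the mean over all tested compounds plus 3 SD, cut at about 3.6% in these data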;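 further: 0% = DAX-1 cells with DMSO and 100% = cells lacking DAX-1 with DMSO; higher inhibition means more luminescence from relief of DAX-1 repression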
DAX1 inh-2: NR0B1 (DAX1) inhibition; inhibition, % at 6.75 µM; HEK293 Gal4-DAX1 luciferase reporter, luminescence; 0.99% of 340,000 active; AID 504766; P51843;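 active means inhibition above the mean over all tested compounds plus 3 SD, cut at about 4.2% in these data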;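 further: 0% = DAX1-transfected cells with DMSO and 100% = empty-vector control cells with DMSO; inhibition shows as a rise in luminescence from relieved DAX1 repression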
ssDAF-12 act: activators of S. stercoralis DAF-12 nuclear receptor; HEK293 ssDAF-12/GRIP1 lit1-tk-luc reporter, luminescence; % of 3 µM dafachronic acid response; activation, % at 6.8 µM; 1% of 370,000 active;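 active means activation above the mean over all tested compounds plus 3 SD, cut at about 0.9% in these data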;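 further: 0% = DMSO-only wells and 100% = 3 µM delta7-dafachronic acid wells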
DAX1 inh confirm: confirmation of human DAX1 (NR0B1) inhibitors. shares compounds with DAX1 inh-1. HEK293T StAR-promoter luciferase reporter, SF-1/DAX-1 repression. inhibition, % at 6.8 µM. 87% of 2,400 active. AID 652134;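 active means inhibition above the average of every tested compound plus 3 SD, cut at about 3.8% in these data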;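 further: 0% = DAX-1 cells with DMSO and 100% = no DAX-1 control cells with DMSO; active compounds raise luminescence by relieving repression of the StAR reporter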
Target sequence (P51843 whole entry, looked up): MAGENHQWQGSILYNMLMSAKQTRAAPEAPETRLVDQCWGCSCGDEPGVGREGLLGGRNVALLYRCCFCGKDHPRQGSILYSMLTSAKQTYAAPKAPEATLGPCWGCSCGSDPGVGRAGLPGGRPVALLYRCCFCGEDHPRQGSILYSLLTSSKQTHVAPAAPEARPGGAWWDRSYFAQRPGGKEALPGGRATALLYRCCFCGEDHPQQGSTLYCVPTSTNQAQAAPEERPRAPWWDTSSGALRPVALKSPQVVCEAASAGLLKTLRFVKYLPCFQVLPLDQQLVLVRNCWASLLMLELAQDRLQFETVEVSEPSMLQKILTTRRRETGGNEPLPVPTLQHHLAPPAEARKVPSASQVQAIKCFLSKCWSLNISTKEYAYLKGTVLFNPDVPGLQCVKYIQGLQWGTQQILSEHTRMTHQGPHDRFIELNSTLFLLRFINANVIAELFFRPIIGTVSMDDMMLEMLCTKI
SF1 mutant ctr: counter-screen for DAX1 inhibitors: nonselective inhibitors with SF-1 AF2 mutant | shares compounds with DAX1 inh-1 | HEK293 StAR-luciferase, luminescence | inhibition, % at 6.8 µM | 78% of 2,400 active | AID 652136;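 active means inhibition above the mean of all tested compounds plus 3 SD, cut at about 3% in these data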;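 further: 0% = DAX-1 transfected cells with DMSO and 100% = cells without DAX-1 with DMSO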
Starred values were filed as active, the others as inactive.

For CCOc1ccc(-c2cc(C(=O)Nc3ccc(C)c(NS(C)(=O)=O)c3)[nH]n2)c(C)c1 the results were hgDAF-12 ag -4, hcDAF12 agonist -4, DAX1 inh-1 -5 and ssDAF-12 act -2.
For CCn1c(=O)cc(SCC(=O)N2CCCCC2)c2ccccc21 the results were hgDAF-12 ag 0, hcDAF12 agonist 0, DAX1 inh-1 0, DAX1 inh-2 1 and ssDAF-12 act -1.
For C=CCN1C(=O)[C@@H](CC(=O)NCCc2ccccc2OC)[C@]2(C(=O)OC)CCCCC=C12 the results were hgDAF-12 ag 1, hcDAF12 agonist -3, DAX1 inh-1 0 and ssDAF-12 act -1.
`O=C(Nc1nnc(SCc2ccccc2F)s1)c1ccco1` gave hgDAF-12 ag 0, hcDAF12 agonist 0, DAX1 inh-1 0, DAX1 inh-2 -1 and ssDAF-12 act -2.
`Cn1cccc1CC(=O)NN=C/C=C\c1ccco1` gave hgDAF-12 ag 7, hcDAF12 agonist 1, DAX1 inh-1 2 and ssDAF-12 act 0.
O=C(CSCC(=O)N1CCCCC1)Nc1nc(-c2ccc(Cl)s2)cs1 was read as hgDAF-12 ag 7, hcDAF12 agonist 5, DAX1 inh-1 -1, DAX1 inh-2 0 and ssDAF-12 act -1.
`C[C@H](NS(=O)(=O)c1ccc([N+](=O)[O-])cc1)C(=O)NCCNC(=O)[C@@H](C)NS(=O)(=O)c1ccc([N+](=O)[O-])cc1` gave hgDAF-12 ag -2, hcDAF12 agonist -1 and ssDAF-12 act -1.
`Cn1c2ccccc2c(=O)c2cc(NCCCN3CCOCC3)ccc21` gave hgDAF-12 ag 11*, hcDAF12 agonist 4, DAX1 inh-1 5.1*, DAX1 inh-2 4, ssDAF-12 act 0, DAX1 inh confirm 15* and SF1 mutant ctr 10*.
O=C(NN=Cc1ccccc1Cl)c1ccccc1 was read as hgDAF-12 ag 12*, hcDAF12 agonist 2, DAX1 inh-1 5.2*, DAX1 inh-2 4, ssDAF-12 act 0, DAX1 inh confirm 14* and SF1 mutant ctr 6.9*.
C[C@H](NS(=O)(=O)c1ccc(Cl)cc1)C(=O)OCC(=O)Nc1cc(S(=O)(=O)N2CCOCC2)ccc1Cl was read as hgDAF-12 ag 1, hcDAF12 agonist 0, DAX1 inh-1 7.7*, DAX1 inh-2 0, ssDAF-12 act -1, DAX1 inh confirm 1 and SF1 mutant ctr 0.
Screening COC(=O)[C@H]1C[C@@]2(O)CN(S(=O)(=O)c3ccc(C)cc3)C[C@@]2(OC(=O)NCc2ccc(OC)c(OC)c2)C[C@H]1C(=O)OC returned hgDAF-12 ag 1, hcDAF12 agonist -1, DAX1 inh-1 5.5*, DAX1 inh-2 1, ssDAF-12 act -1, DAX1 inh confirm 1 and SF1 mutant ctr 0.
CC(C)C(OC(=O)C1=Cc2ccccc2OC1)C(=O)NCC1CCCO1 (configuration not stated) was read as hgDAF-12 ag 15*, hcDAF12 agonist 4, DAX1 inh-1 5.0*, DAX1 inh-2 1, ssDAF-12 act 0, DAX1 inh confirm 2 and SF1 mutant ctr 5.2*.
Screening O=C(NCCc1c[nH]c2ccccc12)c1ccc([N+](=O)[O-])cc1 returned hgDAF-12 ag 3, hcDAF12 agonist 2, DAX1 inh-1 0, DAX1 inh-2 1 and ssDAF-12 act 0.
For COc1ccc(S(=O)(=O)N[C@H]2CC[C@H](CCNC(=O)c3ccccc3F)O[C@@H]2CO)cc1 the results were hgDAF-12 ag -1, hcDAF12 agonist 0, DAX1 inh-1 2 and ssDAF-12 act -2.
Screening Cc1ccc(CSc2nnc(-c3cc(-c4ccc(C)cc4)n[nH]3)n2N)cc1 returned hgDAF-12 ag -1, hcDAF12 agonist -2, DAX1 inh-1 0 and ssDAF-12 act -1.
For CCN(CC)CCCn1c2c(c(SCC(=O)Nc3cccc(C)c3C)nc1=O)CCC2 the results were hgDAF-12 ag 2, hcDAF12 agonist 2, DAX1 inh-1 7.2*, DAX1 inh-2 1, ssDAF-12 act -1, DAX1 inh confirm 7.7* and SF1 mutant ctr 6.3*.
For O=C1c2ccccc2NC(c2ccc(O)cc2)N1/N=C/c1ccc(O)cc1 (configuration not stated) the results were hgDAF-12 ag 8, hcDAF12 agonist -2, DAX1 inh-1 1, DAX1 inh-2 2 and ssDAF-12 act -1.
For OC(c1ccccc1)(c1ccccc1)C1CCN(CCCNc2ccccc2F)CC1 the results were hgDAF-12 ag 1, hcDAF12 agonist 1, DAX1 inh-1 1 and ssDAF-12 act 0.
COc1cc(OC)c2c(-c3cccc(-c4ccc(NC(C)=O)cc4)c3)cc(=O)oc2c1 was read as hgDAF-12 ag 1, hcDAF12 agonist 0, DAX1 inh-1 4.8*, DAX1 inh-2 -1, ssDAF-12 act -1, DAX1 inh confirm 6.3* and SF1 mutant ctr -7.
Screening CN(C)CCN(C(=O)c1ccc2c(c1)CCCC2)c1nc2cc3c(cc2s1)OCCO3 returned hgDAF-12 ag 5, hcDAF12 agonist 6.1*, DAX1 inh-1 6.0*, DAX1 inh-2 2, ssDAF-12 act 0, DAX1 inh confirm 4.4* and SF1 mutant ctr 2.
Screening Cc1ccc(C)c(N2CCN(C(=O)CCc3nc(-c4cccc(Cl)c4)no3)CC2)c1 returned hgDAF-12 ag 10, hcDAF12 agonist 4, DAX1 inh-1 5.1*, DAX1 inh-2 2, ssDAF-12 act 1, DAX1 inh confirm 5.8* and SF1 mutant ctr 3.6*.
`CCN(CC(=O)Nc1ccc2c(c1)OCCO2)C(=O)c1ccc(C(F)(F)F)cc1` gave hgDAF-12 ag 7, hcDAF12 agonist 3, DAX1 inh-1 5.2*, DAX1 inh-2 1, ssDAF-12 act -1, DAX1 inh confirm 5.9* and SF1 mutant ctr 3.0*.
For COc1ccc(-c2nnc(N(C)C(=O)C3CCOC3)s2)cc1 (configuration not stated) the results were hgDAF-12 ag 6, hcDAF12 agonist 0, DAX1 inh-1 0, DAX1 inh-2 1 and ssDAF-12 act -1.
Screening Cc1ccc2nc3n(c(=O)c2c1)-c1ccc(Cl)cc1C(=O)NC3Cc1ccccc1 (configuration not stated) returned hgDAF-12 ag 0, hcDAF12 agonist 2, DAX1 inh-1 -1 and ssDAF-12 act -1.
Screening CC(/C=N/NC(=O)c1ccccc1F)=C\c1ccccc1 returned hgDAF-12 ag 12*, hcDAF12 agonist 4, DAX1 inh-1 9.2*, DAX1 inh-2 1, ssDAF-12 act 0, DAX1 inh confirm 9.9* and SF1 mutant ctr 4.2*.
For O=C(Nc1ccc2c(c1)OCCO2)c1ccccc1F the results were hgDAF-12 ag 11*, hcDAF12 agonist 5.7*, DAX1 inh-1 4.8*, DAX1 inh-2 -2, ssDAF-12 act 1, DAX1 inh confirm 14* and SF1 mutant ctr 6.2*.
